# Bioassay records (PubChem)
# An excerpt weighted towards active compounds, which were near 3.8% of everything screened.
# ATXN viability = Viability Counterscreen for Primary qHTS for Inhibitors of ATXN expression | S2 cells (HEK-293 line with an ATXN2-luciferase reporter) viability, CellTiter-Fluor protease fluorescence, 24 h | Potency, µM (doses to about 56.7 µM), actives largely listed as cytotoxic | 0.49% of 400,000 active | AID 651635, 2014; note: nearly all actives have a fitted effect of over 40% in size
# HT1080NT lethal = qHTS for induction of synthetic lethality in tumor cells producing 2HG: qHTS for the HT-1080-NT fibrosarcoma cell line | HT-1080-NT fibrosarcoma viability, CellTiter-Glo ATP luminescence, 48 h | AID 686970, 2013 | 1.6% of 360,000 active | Potency, µM (titrated, usually from 46.1 µM), without a hit: top-dose activity, negative = less viability, actives largely listed as cytotoxic;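 note: NT is the 2HG producing partner of a matched IDH1 knockdown line; 0% = DMSO-treated cells and -100% = media-only wells without cells; nearly all actives have a fitted effect of over 55% in size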
#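 Read-out is CellTiter-Glo luminescence after 10 minutes at room temperature, following 48 hours' compound treatment of HT-1080-NT cells (750 cells/well, RPMI, 5% FBS, 37 degrees C).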
# ATXN2 expr inh = Primary qHTS for Inhibitors of ATXN expression | HEK-293 ATXN2-luciferase reporter, luminescence, 24 h | Potency, µM (top dose mostly 57 µM), for the others: top-dose activity change, negative = inhibition, actives largely listed as inhibitors | 0.72% of 360,000 active; note: % is set by controls: 0 for no effect and ±100 for the full control effect; nearly all actives have a fitted effect of over 55% in size
#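 qHTS (up to 57 uM final) was run with 24 h compound exposure of reporter cells at 37 °C. Each well was multiplexed: SteadyGlo luminescence measured ATXN2-luciferase expression after a fluorogenic Gly-Phe-AFC viability readout (25 uM final).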
# TGFb inhibitor = qHTS for Inhibitors of TGF-b; Potency, µM (titrated, usually from 46.1 µM), inactives show top-dose activity, negative = inhibition, usual class: inhibitors; 1.2% of 410,000 active; HepG2 CAGA-GFP TGF-b/SMAD3 reporter, GFP fluorescence, 18 h; TGF-beta stimulated, 500 pg/mL final; note: % is set by controls: 0 for no effect and ±100 for the full control effect; nearly all actives have a fitted effect of over 65% in size
#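 Inhibition of TGF-beta-driven CAGA-GFP reporter expression in HEPG2 cells is measured by cellular GFP fluorescence after 18 h stimulation with 500 pg/mL recombinant TGF-beta in 1% FBS medium at 37 degrees C.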
# HepG2 tox = qHTS for Inhibitors of TGF-b: Cytotox Counterscreen. HepG2 CAGA-GFP viability, ATP luminescence, 18 h. Potency, µM (top dose mostly 46.1 µM), for the others: at the top dose activity change, negative = cytotoxicity, actives largely listed as cytotoxic. 0.76% of 410,000 active
#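 HepG2 CAGA-GFP cells (1000/well, DMEM with 1% FBS) received compound, then TGF-beta at 500 pg/mL final, and were incubated 18 hours at 37 degrees C. Viability was read by CellTiter-Glo luminescence. Media-only wells were set as complete cell-killing and DMSO as no toxicity.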
# HT1080 IDH1KD tx = qHTS for induction of synthetic lethality in tumor cells producing 2HG: qHTS for the HT-1080-IDH1KD cell line. 2% of 360,000 active. Potency, µM (titrated, usually from 46.1 µM), inactives show at the highest dose activity, negative = toxicity, usual class: cytotoxic. HT-1080 IDH1 knockdown viability, ATP luminescence, 48 h;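 note: 0% = DMSO wells and -100% = cell-free medium wells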
#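 Assay cells: HT-1080 with IDH1 knockdown, 750 per well, RPMI/5% FBS. Exposure: 48 h at 37 °C following 2 h pre-incubation. Read: CellTiter-Glo luminescence; fitted concentration-response, curve class assigned.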
# Numbers without * were called inactive; i = inactive; u = inconclusive; x = no result shown; ! = not active in a repeat. Calls come from the whole dose curve; as a rule, active = well fitted curve in the direction sought with a large enough effect; inconclusive = small, poorly fitted or top-dose-only effect, or another doubt; inactive = no such curve, though single readings can be large; an effect the other way counts as inactive or inconclusive. Potency is the fitted concentration of half-maximal effect.
SMILES,ATXN viability,HT1080NT lethal,ATXN2 expr inh,TGFb inhibitor,HepG2 tox,HT1080 IDH1KD tx
CC(=O)Nc1cc(-c2cccc(C(=O)NCCN(C)C)c2)cn2c(-c3ccccc3)cnc12,i,u,u,68%,-34%,16µM*
CN(C)S(=O)(=O)c1ccc2c(c1)N(CC(=O)NCc1ccccc1)C(=O)C1CCCCN21 (configuration not stated),i,x,13%,-3%,3%,x
O=C(O)Cc1sc(Nc2cccc3ccccc23)nc1-c1ccc(Cl)cc1,i,12µM*,-37%,-7%,0%,-20%
Cc1ccc(C(=O)COC(=O)c2nc(Cl)ccc2Cl)cc1,i,7%,8%,12%,2%,4%
O=C(c1nnsc1S(=O)(=O)c1ccc(Cl)cc1)N1CCOCC1,x,15µM*,u,u,13µM*,u
COc1ccc2nc(NC(=O)c3cccc(-c4cc5ccccc5oc4=O)c3)sc2c1,u,15µM*,u,-16%,-52%,18µM*
O=S(=O)(c1ccc(Cl)cc1)N1CCCc2ccccc21,i,3%,7%,-18%,-13%,1%
Cc1nc2c(-c3ccccc3)c(C)[nH]n2c(=O)c1Cc1ccccc1,i,-27%,-17%,u,-36%,u
O=C(Nc1ccc(F)c(Cl)c1)C1Cc2c(-c3ccc4c(c3)OCO4)ccnc2O1 (configuration not stated),u,16µM*,u,u,-17%,26µM*
CCN1C(=O)C(CC(=O)Nc2ccc(OC)cc2)N(CCCN2CCN(c3ccc(F)cc3)CC2)C1=S (configuration not stated),i,u,-25%,5%,-6%,18µM*
C[N+]1(C)CCN(CC(O)(c2ccccc2)C2CCCCC2)CC1 (configuration not stated),i,x,x,x,x,x
C=CCc1ccccc1OCCSc1nc(-c2ccccc2F)nc2cc(=O)[nH]n12,i,x,-20%,18µM*,-24%,x
Cc1nn(-c2ccccc2)c(Cl)c1CN(C(=O)CCl)c1ccc(Cl)cc1,11µM*,7.3µM*,14µM*,10µM*,7.9µM*,5.2µM*
CN(C)CCCn1c(SCC(=O)Nc2nc(-c3cccc(Br)c3)cs2)nc2ccccc2c1=O,i,21µM*,-33%,u,-100%,16µM*
COc1ccc2cc(CNCc3nonc3C)c(N3CCCC(CO)C3)nc2c1 (configuration not stated),i,x,x,x,x,x
O=C(N/N=C/c1ccc([N+](=O)[O-])cc1)c1cccc2cc[nH]c12,i,-1%,x,-4%,-5%,-4%
O=c1oc2ccc(Br)cc2cc1-c1nc2c(s1)CCc1ccccc1-2,x,x,x,25%,6%,x
CNc1nc(NCc2ccco2)c2ccccc2n1,x,x,x,2.8µM*,-39%,x
COc1ccc(-c2n[nH]c(C(F)(F)F)c2-c2cc3ccccc3o2)c(O)c1,u,u,u,u,13µM*,u
Cc1ccc(NC(=O)Cn2c(=O)ccc3cc(S(=O)(=O)N4CCCC4)ccc32)cc1C,i,x,10%,10%,-14%,x
CCOc1ccc(C2c3c(oc4ccc(C)cc4c3=O)C(=O)N2CCCN2CCOCC2)cc1 (configuration not stated),i,x,1%,8%,2%,x
CCS(=O)(=O)c1ncc(Cl)c(C(=O)N(Cc2ccccc2)Cc2ccco2)n1,x,x,x,u,5.6µM*,x
O=C(NCCc1csc(-c2ccc(F)cc2)n1)c1cccs1,u,x,u,-20%,-47%,x
C[C@]12CC[C@@H]3c4ccc(O)cc4CC[C@H]3[C@H]1CC[C@H]2O,x,x,-17%,x,x,x
CC[n+]1c(/C=C2\Sc3ccccc3N2C)ccc2cccc(C)c21,u,13µM*,u,33%,-41%,10µM*
SMILES,ATXN viability,HT1080NT lethal,ATXN2 expr inh,TGFb inhibitor,HepG2 tox,HT1080 IDH1KD tx
Cc1cc(CNC(=O)c2ccc3nc(Cc4ccccc4F)oc3c2)nn1C,i,13%,57%,-11%,0%,13%
Cn1c(N)c(C(C[N+](=O)[O-])c2c(F)cccc2Cl)c(=O)n(C)c1=O (configuration not stated),i,u,-4%,0%,-25%,u
CCCCC(CC)CN=C(N)NC(N)=NCCCCCCN=C(N)NC(N)=NCC(CC)CCCC (configuration not stated),13µM*,7.3µM*,10µM*,u,11µM*,23µM*
Cn1c(SCC(=O)N/N=C/c2cc([N+](=O)[O-])ccc2O)nnc1-c1ccccc1,i,-17%,u,-7%,0%,-3%
Cc1cc(C)cc(-n2c3ccc(NC(=O)Cc4cccc5ccccc45)cc3c(=O)n2C)c1,0.56µM*,u,-27%,u,-11%,2.1µM*
CC(=O)[C@]1(O)Cc2c(O)c3c(c(O)c2[C@@H](O[C@H]2C[C@H](N)[C@@H](O)[C@H](C)O2)C1)C(=O)c1ccccc1C3=O,x,x,0.14µM*,x,x,x
COC(=O)c1ccc2c(=O)n(CCCCCC(=O)NC(C)C)c(=O)[nH]c2c1,i,-13%,-22%,25µM*!,-23%,24%
C[C@@H]1CC=C[C@H]2[C@H]1C(=O)N(Cc1ccccc1)[C@H]2c1cccc([N+](=O)[O-])c1,i,-12%,1%,-26%,2%,-15%
COc1ccc(CC(=O)NCCc2csc(-c3cccc(C)c3)n2)cc1,x,x,x,-24%,-24%,x
Cc1ccc(NC(=O)N2CCc3c(sc4c3CCCC4)C2c2ccccc2)cc1F (configuration not stated),u,x,3%,-16%,-29%,x
Cc1oc(-c2ccccc2Cl)nc1CS(=O)CC(=O)NCc1ccc(Cl)cc1 (configuration not stated),i,-18%,-3%,8.9µM*,-18%,0%
Cc1csc(-c2nnc(Nc3ccc(Oc4ncccc4-c4ccnc(N)n4)cc3)c3ccccc23)c1,x,x,12µM*,x,x,x
CCOC(=O)N1CCN([N+]([O-])=NOc2ccc([N+](=O)[O-])cc2C#N)CC1,x,x,8%,x,x,x
CCOC(=O)CSc1cc(-c2ccccc2)nc2ncnn12,u,u,-29%,-25%,-49%,18µM*
O=C(NC1CCCCC1)C(c1cccnc1)N(C(=O)CCl)c1ccc(F)cc1 (configuration not stated),6.3µM*,13µM*,4µM*,u,-76%,10µM*
COc1ccccc1C1CCN(Cc2ccc3ccccc3c2)CC1,u,u,u,u,-38%,23µM*
